Test results: PubChem BioAssay (Tox21)
Results filed as inconclusive are left out. Entries that show only a call come without a potency. The source made the active and inactive calls. Calls follow the shape of the dose curve; as a rule, active = well fitted activation curve with a large enough effect in the repeat runs; inconclusive = weak or mixed curves; inactive = flat fitted curve, though single readings scatter.

assay: A CellTox Green Cytotoxicity Assay to monitor cytotoxicity in HEK293 cells - 32 hour (AID 1224881); conditions: CellTox Green fluorescence; series mostly up to 76.8 µM; also: nearly all actives have a fitted effect of over 40% in size
Excerpt: National Center for Advancing Translational Sciences [NCATS]
NIH Chemical Genomics Center [NCGC]
U.S. Environmental Protection Agency [EPA]
National Institutes of Environmental Health Sciences [NIEHS]
National Toxicology Program [NTP]
Cell-based models are critical for drug discovery. Determining the natural cytotoxic effects resulting from test compounds is an essential research activity. A CellTox Green Cytotoxicity Assay to monitor cytotoxicity in real time of continues cell culture during 40 hours of the compound treatment was used to screen Tox21 10K library compounds in Hek293 cells. CellTox Green Cytotoxicity Assay is a nonlytic, homogeneous, biofluorescent method to measure cytotoxicity in cell culture after experimental manipulation. The assay system uses a proprietary asymmetric cyanine dye that is excluded from viable cells but preferentially stains the dead cell's DNA. […] Viable cells produce no appreciable increases in fluorescence. Therefore, the fluorescence signal produced by the binding interaction with dead cell DNA is proportional to cytotoxicity.
The mixture of Hek293 cell suspension and reagents were dispensed at 600cells/6 ul/well in 1536-well tissue culture treated black solid bottom plates using a Multidrop dispenser. After the assay plates were incubated at a 37 C/5% CO2 incubator for 5 hours, 23 nL of compounds dissolved in DMSO, positive and negative controls was transferred to the assay plate by a pintool work station. The plates were incubated at 37 C for 40 hours. The fluorescence intensity were measured at 0h, 8h, 16h, 24h, 32h and 40h time points using ViewLux plate reader during compound treatment.
Potency is read from the fitted curve at half-maximal effect.

SMILES | Potency
CN1C(=O)CCS(=O)(=O)C1c1ccc(Cl)cc1 (stereo not given) | inactive
CNC(=O)O/N=C/C(C)(C)S(C)(=O)=O | inactive
OCCCCO | inactive
COc1nc(NC(C)C)nc(NC(C)C)n1 | inactive
c1ccc2c(c1)CCCC2 | inactive
OC[C@@H](O)[C@H]1O[C@@H]2O[C@H](C(Cl)(Cl)Cl)O[C@@H]2[C@H]1O | inactive
O=C/C=C/c1ccccc1 | inactive
CCOP(=S)(OCC)Oc1ccc([N+](=O)[O-])cc1 | inactive
CCCCC(CC)C(=O)Cl (stereo not given) | inactive
ClC(Cl)c1ccccc1 | inactive
COC(=O)Nc1cccc(OC(=O)Nc2cccc(C)c2)c1 | inactive
C=C(C)C(=O)OCC(CC)CCCC (stereo not given) | inactive
Clc1cnc(Oc2ccc(Oc3ncc(Cl)cc3Cl)cc2)c(Cl)c1 | 27.5 µM (active)
Nc1ccc([As](=O)(O)O)cc1 | inactive
Nc1cc(Cl)cc(Cl)c1 | inactive
COS(=O)(=O)OC | inactive
CN(C)CCC#N | inactive
Cc1cccc(N)c1 | inactive
CN(C)NC(=O)CCC(=O)O | inactive
Sc1ccccc1 | inactive

SMILES | Potency
CCCCCCCCCCCCCCCCCC(=O)O | inactive
C=CC(=O)OCCCCCC(C)C | inactive
ClCCOCCCl | inactive
CCCOC(=O)c1ccccc1C(=O)OCCC | inactive
OCC(O)CCl (stereo not given) | inactive
O=S(=O)(O)OOS(=O)(=O)O | inactive
CNC(=O)O/N=C(\SC)C(=O)N(C)C | inactive
FC(F)(F)c1ccc(Cl)cc1 | inactive
CC(=O)/C=C/c1ccccc1 | inactive
CNC(=O)O/N=C/C(C)(C)SC | inactive
O=[N+]([O-])c1cc([As](=O)(O)O)ccc1O | inactive
Oc1c(Br)cc(Br)cc1Br | inactive
Cc1cc(Cl)ccc1OC(C)C(=O)O (stereo not given) | inactive
C=CC(=O)OCC(CC)CCCC (stereo not given) | inactive
CNC(=O)Oc1cccc2ccccc12 | inactive
CC(C)CCCCCCOC(=O)c1ccccc1C(=O)OCCCCCCC(C)C | inactive
CC(=O)C1CCOC1=O (stereo not given) | inactive
CN(C)C(=O)Cl | inactive
C/C=C/c1ccc2c(c1)OCO2 | inactive
O=P1(NCCCl)OCCCN1CCCl (stereo not given) | inactive
